PubChem BioAssay AID686999 (Broad Institute, 2013)
Entries with a potency or affinity are not part of this list. Inconclusive results are not listed.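 How the source made its calls: active means active in every separate test run, each with half-maximal potency at or under twice its top valid dose; inconclusive means the separate test runs give conflicting calls; inactive means inactive in every test run, including signal rising instead.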

assay: Cryptococcus growth inhibition by alamar blue – cell lysis, cherry-picks, replicate tests, mechanism study for C. neoformans antifungal project, dose response (AID 686999); details: 72 h; series mostly up to 35 µM; activity change, negative = inhibition: at the top concentration

Activity change, negative = inhibition, inactive:
S=C(Nc1ccc(Cl)cc1Cl)Nc1ccccc1Oc1ccccc1 9.91%, CCCCN1C(=S)NC[C@@H]1Cc1ccccc1 -1.43%, COc1ccc(C(=O)NC(=S)Nc2ccccc2N2CCCCC2)cc1[N+](=O)[O-] 9.23%, Fc1ccccc1NC(=S)NN(Cc1ccccc1)c1ccccc1 13.9%, Cc1ccc(C)c(NC(=O)C2(C)CCCN2C(=O)C(C)C)c1 (stereo unspecified) 20.1% [at 56 µM], CCc1ccc(C(C)NC(=S)NCc2ccc(F)cc2)cc1 (stereo unspecified) -1.97%, S=C(NCc1ccccc1)NCC1COc2ccccc2O1 (stereo unspecified) 13.4%, O=C(NC(=S)Nc1ccccc1N1CCCC1)c1ccc([N+](=O)[O-])cc1 2.13%, Cc1ccc(C(=O)NC(=S)Nc2ccc(N3CCOCC3)cc2)cc1 7.95%, COc1cccc(NC(=S)NC(=O)Cc2ccc(Cl)cc2)c1 5.7%, Cc1cc(Cl)ccc1NC(=S)NCc1ccc(F)cc1 12.4%, Cc1cc(C)c2nc(N3CCN(C(=O)c4cccs4)CC3)sc2c1 -5.83%, O=C(NC(=S)Nc1ccccc1N1CCCC1)c1ccccc1[N+](=O)[O-] 16.2%, O=C(NC(=S)Nc1ccccc1N1CCOCC1)c1cccc([N+](=O)[O-])c1 3.65%, O=C(NCCN1CCCCC1)[C@H]1N[C@H]2c3ccc(-c4ccncc4)c(=O)n3C[C@H]2[C@@H]1CO 8.18%, COC(=O)C1=C(C)N(CC(C)C)C(=S)NC1c1ccc(F)cc1 (stereo unspecified) -6.25% [at 42 µM], COc1ccccc1NC(=S)NCc1ccccc1Cl 8.26%, CCCCNC(=S)N/N=C/c1ccc(C#N)cc1 13.6%, CCc1nc(N2CCCCC2C)c2oc3ccccc3c2n1 (stereo unspecified) 14%, Cc1cc(C(=O)NC(=S)Nc2ccccc2N2CCOCC2)ccc1[N+](=O)[O-] -3.3%, COC(=O)C1=C(C)N(Cc2ccc(F)cc2)C(=S)NC1c1ccccc1 (stereo unspecified) -0.405% [at 38 µM]
